Holding throughout (assay): Confirmatory Screen for Target Class Profiling of Small Molecule Inhibitors of Methyltransferases (AID 1745852); for activity change, negative = inhibition: % is set by controls: 0 for no effect and ±100 for the full control effect
In assay [1] the target is Guanidinoacetate N-methyltransferase (Homo sapiens) (UniProt Q14353). The following applies: activity change, negative = inhibition: at 57.3 µM (top of the series) unless noted.
For assay [2], the target named is Nicotinamide N-methyltransferase (Homo sapiens) (UniProt P40261). The conditions noted are these: MTase-Glo luminescence, SAH detection, recombinant enzyme; measured here: NNMT max response; stronger effect = lower value.
Sequence of Nicotinamide N-methyltransferase (Homo sapiens) (P40261 whole entry, looked up): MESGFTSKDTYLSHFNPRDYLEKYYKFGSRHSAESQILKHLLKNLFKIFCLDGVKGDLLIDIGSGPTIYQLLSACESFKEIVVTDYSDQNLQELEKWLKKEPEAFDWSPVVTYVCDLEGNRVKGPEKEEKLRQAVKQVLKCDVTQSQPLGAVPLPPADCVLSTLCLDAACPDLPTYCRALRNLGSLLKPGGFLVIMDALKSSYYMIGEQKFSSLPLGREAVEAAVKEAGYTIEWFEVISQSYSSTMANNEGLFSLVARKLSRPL
Assay [3] concerns the target Phenylethanolamine N-methyltransferase (Homo sapiens) (UniProt P11086). The following applies: MTase-Glo luminescence, SAH detection, recombinant enzyme; measured here: PNMT max response; stronger effect = lower value.

Active and inactive are the calls of the source. Calls come from the whole dose curve.
Potency is the fitted concentration of half-maximal effect.

Sequence of Phenylethanolamine N-methyltransferase (Homo sapiens) (P11086 whole entry, looked up): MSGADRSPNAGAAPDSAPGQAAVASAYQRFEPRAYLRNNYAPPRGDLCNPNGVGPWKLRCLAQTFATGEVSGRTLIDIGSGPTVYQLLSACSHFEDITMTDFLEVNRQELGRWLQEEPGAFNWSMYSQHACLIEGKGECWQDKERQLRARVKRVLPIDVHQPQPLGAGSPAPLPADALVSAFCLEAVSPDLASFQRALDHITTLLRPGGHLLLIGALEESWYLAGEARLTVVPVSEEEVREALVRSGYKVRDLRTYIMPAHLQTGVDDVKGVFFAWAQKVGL

As to `CC(C)c1nc(-c2ccc(NC(=O)Nc3cccc(C(F)(F)F)c3)c3ccccc23)c2c(N)nccn12`, in assay [1], the activity change, negative = inhibition was -2.79%. For the same compound, the values for the activity in assay [2] and in assay [3] were -2.22% and -6.27%, respectively.
As for `COc1cc2ncnc(Nc3ccc(F)c(Cl)c3)c2cc1NC(=O)/C=C/CN1CCCCC1`, the Potency in assay [1] was 24.1 µM (active). Moreover, the activity was -36.6% in assay [2] and -39.3% in assay [3].
As to `CCN1CCN(Cc2ccc(NC(=O)Nc3ccc(Oc4cc(NC)ncn4)cc3)cc2C(F)(F)F)CC1`, the activity change, negative = inhibition in assay [1] amounted to 0%. The activity in assay [2] is -7.66%; in assay [3], -2.63%.
For `CC/C=C\CCO[C@@H]1O[C@H](CO)[C@@H](O)[C@H](O)[C@H]1O` the same measures were 0%, 1.9% and 0.287%.
Taken in the same sequence, the figures for `COc1cc2nc(N3CCCC3)nc(NCCCCCN3CCCC3)c2cc1OC` were 0.888%, -30.1% and -0.684%.
In the case of `C=C1C(=O)OC2C1CCC(=C)C1CC(OC(C)=O)C(=C)C12` (stereo unspecified), in assay [1], the activity change, negative = inhibition was -10.4%. For the same compound, the activity was -9.15% in assay [2] and -8.53% in assay [3].
For `CCN(CC)CCN(Cc1ccc(-c2ccc(C(F)(F)F)cc2)cc1)C(=O)Cn1c(SCc2ccc(F)cc2)nc(=O)c2c1CCC2` the same measures were 0%, -45.6% and -1.88%.
With `COc1cc(N2CCC(N3CCN(C)CC3)CC2)ccc1Nc1ncc(Cl)c(-c2c[nH]c3ccccc23)n1`, the Potency in assay [1] is 24.1 µM (active). Moreover, the activity in assay [2] was -32.6%; in assay [3] it was -23.1%.
As to `C=C(C(=O)O)C1CC(O)C2(C)CCCC(=C)C2C1` (stereo unspecified), the activity change, negative = inhibition in assay [1] came to 0%. Moreover, the activity in assay [2] was found to be 4.87%; in assay [3], 3.46%.
`O=C(O)c1ccc(CN2CCC(CN[C@@H]3C[C@H]3c3ccccc3)CC2)cc1`: the activity change, negative = inhibition in assay [1] was -0.127%. In addition, the values for the activity in assay [2] and in assay [3] were -0.425% and 5.38%, respectively.
For `C=C1C(=O)OC2/C=C(\CO)CC/C=C(\C=O)CC(OC(=O)CC(C)C)C12` (stereo unspecified) the same measures were -0.648%, -4.38% and -2.45%.
As for `CC(C)[C@@](C)(O)[C@@H]1CN(c2nc(-c3[nH]nc4ncccc34)c(F)cc2Cl)CCN1`, in assay [1], the Potency is 27.1 µM (active). The activity in assay [2] is -56.9%; in assay [3], -65.1%.
